Compound activity as filed in PubChem BioAssay.
Giardia FBPA inh = qHTS Assay for Inhibitors of Fructose-1,6-bisphosphate Aldolase from Giardia Lamblia; purified Giardia FBPA; Potency, µM (titrated, usually from 59.6 µM), for inactives: top-dose activity, negative = inhibition, hits mostly inhibitors; 290,000 compounds, 0.71% hits; A8B2U2; further: potency means the concentration at half of the fitted maximal effect; on the % scale 0 is the no-effect control and ±100 the full control effect; nearly all actives have a fitted effect of over 55% in size
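40 nM FBPA preincubated 10 min at RT with compound (up to 57.5 uM final), then substrate plus GAPDH/TPI/NAD/arsenate coupling and diaphorase/resazurin added. Fluorescence read after 20 min at RT, 525/598 nm.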
LmPK inh = qHTS Assay for Inhibitors of Leishmania Mexicana Pyruvate Kinase (LmPK); Q27686; AID 1721, 2009; purified LmPK, Kinase-Glo ATP luminescence, 1 h; 290,000 compounds, 0.37% hits; Potency, µM (highest dose often 57.5 µM), for the others: at the highest dose activity change, negative = inhibition, actives largely listed as inhibitors; further: potency means the concentration at half of the fitted maximal effect; on the % scale 0 is the no-effect control and ±100 the full control effect
Target sequence (Q27686 whole entry, looked up): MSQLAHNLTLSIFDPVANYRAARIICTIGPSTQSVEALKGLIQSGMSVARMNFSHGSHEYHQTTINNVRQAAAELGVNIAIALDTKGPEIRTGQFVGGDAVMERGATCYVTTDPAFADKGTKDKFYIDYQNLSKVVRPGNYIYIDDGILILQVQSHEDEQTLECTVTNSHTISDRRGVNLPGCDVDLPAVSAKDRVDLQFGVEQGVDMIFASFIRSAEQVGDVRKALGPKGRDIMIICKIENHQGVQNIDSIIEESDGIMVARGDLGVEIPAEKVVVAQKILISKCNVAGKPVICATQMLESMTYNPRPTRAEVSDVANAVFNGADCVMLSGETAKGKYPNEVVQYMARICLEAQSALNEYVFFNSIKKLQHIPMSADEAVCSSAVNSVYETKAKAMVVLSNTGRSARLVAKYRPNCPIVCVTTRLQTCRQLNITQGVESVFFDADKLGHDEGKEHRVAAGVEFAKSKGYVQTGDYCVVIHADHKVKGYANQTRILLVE
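In 50 mM imidazole pH 7.2 with 7 mM MgCl2, LmPK (0.1 nM) turned over PEP (0.5 mM) and ADP (0.1 mM) for 1 h at room temperature. Luciferase read-out of ATP.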
Cycloheximide cs = Cycloheximide Counterscreen for Small Molecule Inhibitors of Shiga Toxin; cell reporter, cycloheximide protein synthesis inhibition counterscreen; 300,000 compounds, 12% hits; max response, %; in the data active means max response mostly above about 13%, no sharp cut-off; inactive means mostly below about 14%; further: read at 38.3 µM for the half of the compounds with a filed dose; 0% is about no effect
NS1 function inh = qHTS Assay for Inhibitors of Influenza NS1 Protein Function | Potency, µM (titrated, usually from 46.1 µM), for the others: at the top dose activity, positive = more growth | 270,000 compounds, 0.4% hits; calls by dose curve; further: potency means the concentration at half of the fitted maximal effect; actives are rising curves; nearly all actives have a fitted effect of over 50% in size
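Compounds were scored for reversing the slow growth caused by influenza A NS1 in S. cerevisiae, measured by optical density at 600 nm. Assay medium contained 2% galactose at pH 6.0; NS1-free yeast of the same strain were the positive control.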
Shiga toxin inh = A qHTS for Small Molecule Inhibitors of Shiga Toxin; Vero cells, Shiga toxin protein synthesis inhibition reporter; inhibition, % at 38.7 µM; 290,000 compounds, 9.2% hits; AID 2315, 2010; in the data active means inhibition mostly above about 28%, no sharp cut-off; inactive means mostly below about 43%; further: 0% is about no effect
An asterisk follows results filed as active; i = inactive; ? = inconclusive; / = no result shown; + = active, no number; ! = a repeat was not active; [ ] = dose if it differs, or a comment. Shown are actives, neighbours in structure and some others; about 14% of the full set was active somewhere. Unless noted, the call rests on the fitted dose curve; in most records, active means well fitted curve in the direction sought with a large enough effect; inconclusive means small, poorly fitted or top-dose-only effect, or another doubt; inactive means no such curve, though single readings can be large; an effect the other way counts as inactive or inconclusive.

SMILES	Giardia FBPA inh	LmPK inh	Cycloheximide cs	NS1 function inh	Shiga toxin inh
CSc1ccccc1NC(=O)CSc1nnc(CNC(=O)c2ccccc2F)n1C	11%	-1%	-4	-13%	-13
Cc1[nH]nc(SCC(=O)NCc2ccccc2)c1[N+](=O)[O-]	0%	3%	-1	2%	-5
COC(=O)c1cnn(-c2cc(Oc3ccccc3)ncn2)c1N	8%	5%	23*	-1%	27
O=C(c1ccccc1)c1ccc(OCC(=O)N2CCOCC2)cc1	5%	-6%	17	/	46*
CCN(CC)[C@@H](C)CN1c2ccccc2Sc2ccccc21	-6%[21.7 µM]	/	/	/	/
C=CCOc1ccc2c(c1)C(=NO)c1cc(OCC=C)ccc1-2	0%	7%	10	-65%	14
CC(C)CN1CCN(Cc2ccc3ncccc3c2)CC1CCO (centres undefined)	2%	-1%	5	-4%	-7
COc1ccccc1NC(=O)c1ccc2nc(C)c(C)nc2c1	/	-12%	9	-13%	-29
CCCCCN(C(=O)CCC(=O)OCC(=O)N1CCCCC1C)c1c(N)n(CCCC)c(=O)[nH]c1=O (centres undefined)	7%	-4%	0	5%	-10
Cc1ccc(C(=O)NCCc2nnc3ccc(SCC(=O)N4CCCC4)nn23)cc1	/	-8%	42*	-5%	53*
c1ccc2c(c1)oc1c(N3CCN(Cc4ccc5c(c4)OCO5)CC3)ncnc12	0%	1%	36*	-56%	98*
O=C(COc1ccc2c3c(c(=O)oc2c1)CCC3)Nc1ccccn1	/	-9%	20*	1%	19
CC(Cc1ccccc1)C(=O)Nc1ccc(Br)cc1 (centres undefined)	1%	0%	36*	-25%	100*
Cc1cc(CC(C)C)n(-c2nc3ccccc3c(=O)n2OCc2ccccc2)n1	-1%	-2%	31*	-46%	45
O=C1[C@H]2CCC=C[C@H]2[C@H](c2cccc(Br)c2)N1Cc1ccccc1	5%[89.2 µM]	/	-2	/	i
c1ccc2nc(N3CCOCC3)c(N3CCOCC3)nc2c1	7%	2%	-1	-7%	-13
O=C(N/N=C/c1ccc(-c2ccc(Br)cc2)o1)c1ccc2c(c1)OCO2	3%	0%	14	/	27
CCC(=O)c1ccc(N2CCCC2)c(F)c1	9%	0%	28*	2%	48*
Cc1ccc(C(=O)Nc2cccc(C(=O)NC3CCCC3)c2)cc1	/	-4%	13	10%	26
COc1ccc(-c2csc(N)n2)cc1	-1%	-3%	37*	-7%	58*
CCc1noc(C)c1C(=O)NC1CCCc2c1cnn2-c1cc(C)cc(C)c1 (centres undefined)	9%	-3%	34*	-6%	34
Cc1ccc(NC(=O)C2Cc3ccccc3CN2C(=O)c2ccccc2)cc1Cl (centres undefined)	?	5%	18*	10%	3
COc1ccc(O[C@H]2C=C[C@@H](c3ccccc3)O[C@H]2COC(=O)CC/C(C)=N\OC[C@@H](O)[C@H]2O[C@H]3OC(C)(C)O[C@H]3[C@@H]2O)cc1	-1%[12.9 µM]	/	/	/	/
CC(C)C(=O)Nc1ccc(NC(=O)c2cccc(F)c2)cn1	-7%	-7%	22*	?	76*
COc1ccc(-c2c(C)nc(N)nc2-c2ccc(OC)cc2O)cc1	3%	6%	12	-4%	9
SMILES	Giardia FBPA inh	LmPK inh	Cycloheximide cs	NS1 function inh	Shiga toxin inh
CCOc1ccc(N(C(=O)OC(C)(C)C)C(=O)c2ccc(O[Si](C)(C)C(C)(C)C)cc2)c(I)c1	-1%	/	7	/	9
O=C(NCc1ccccc1)Nc1cccn(Cc2ccc(Cl)cc2)c1=O	-9%	-2%	11	-1%	-9
S=C(N/N=C/c1ccccc1)N1CCOCC1	26%	-2%	40*	-13%	57*
O=C(N/N=C\c1cccc(OC(=O)c2ccco2)c1)c1ccc2c(c1)OCO2	-3%	1%	32*	-2%	50*
CC1CCN(Cc2nc(Cl)c3c4c(sc3n2)CCC4)CC1	2%	4%	25*	/	33
COc1cccc(-c2nnn(C/C(N)=N/O)n2)c1	8%	0%	37*	11%	-6
O=S(=O)(/N=C(/Nc1cccc2ccccc12)c1ccc(F)cc1)c1ccccc1	2%	1%	-2	-4%	-7
COc1ccc(Nc2oc(COc3ccc(C)cc3)nc2C#N)cc1	-13%	8%	16	4%	41*
COc1ccc(C(=O)NC(C)c2ccccc2)cc1Br (centres undefined)	4%	1%	3	/	11
COCCNC(=O)C(c1ccc(F)cc1)N(CCOC)C(=O)CCC(=O)Nc1ccccn1 (centres undefined)	-8%	1%	6	?	-5
CC(=O)Nc1ccc(SCc2ncc(-c3ccccc3)o2)cc1	1%	-2%	44*	-20%	90*
CC(C)(C)n1c(O)c2ccc(C(=O)N=NC(=O)c3ccccc3)cc2c1O	4%	1%	27*	9%	33
COc1ccc(OCC(=O)N/N=C(\C)c2ccc(OC)cc2)cc1	1%	1%	20	/	-3
CC(C)(C)C(=O)NC(=S)Nc1ccccn1	-19%	-2%	17	-6%	15
O=C(COc1ccccc1O)Nc1ccccc1Cl	-3%	0%	71*	-31%	93*
Cc1cc(C(=O)CSc2nnnn2-c2ccccc2)c(C)n1-c1ccc2c(c1)OCO2	-10%	2%	29*	?	50*
O=C(C1CCN(S(=O)(=O)c2ccccc2)CC1)N1CCCCCC1	/	-4%	-1	11%	-4
O=C(NCCN1CCOCC1)C1CC(=O)N(c2ccc(F)cc2)C1 (centres undefined)	11%	0%	-7	-4%	-6
CC1(C)Cc2cccc(OCC(=O)OCC(=O)NCc3ccccc3)c2O1	10%	0%	-1	-17%	-6
CCCCn1c(C)cc2c(c1=O)C1O[C@](CCCC)(Cc3cc(C#N)ccc31)O2	-6%[12.9 µM]	-1%[11.5 µM]	0	21%	i
CCc1ccccc1N(C(=O)c1ccco1)C(C(=O)NC1CCCC1)c1cccnc1 (centres undefined)	0%	13%	-4	8%	7
O=C(Nc1ccc(F)cc1)Nc1cccnc1Cl	1%	-21%	35*	-3%	58*
O=C(COC(=O)c1cccc(N2C(=O)C3CC=CCC3C2=O)c1)c1ccccc1 (centres undefined)	-5%	-3%	27*	17%	55*
Oc1cccc(/C=C/c2ccc3cccc(O)c3n2)c1	?	1%	37*	-74%	128*
O=C(Nc1ccc2c(c1)CCC2)c1ccccc1Br	-6%	0%	34*	-8%	63*
COCCN1Cc2cccc(C(=O)Nc3ccc(-c4nc5ccccc5[nH]4)cc3)c2C1=O	4%	-8%	11*	7%	12
CCc1nc(SCc2ccc(F)cc2)n[nH]1	-17%	4%	31*	4%	88*
Cc1ccc(/C=C/C(=O)c2ccccc(=O)c2O)cc1C	?	-2%	51*	-63%	77*
O=C(NCNC(=O)c1ccccc1)c1ccccc1	4%	-2%	-1	2%	-11
N#Cc1nc(COc2ccccc2Cl)oc1NCc1cccnc1	8%	2%	14	?	38*
